Results taken from PubChem BioAssay AID1159580 (chemical genetic matrix, 2015).
The whole screen tested about 5,500 compounds, of which about 2,000 (36%) were called active. Inconclusive results (about 18%) are left out. Rule as the data show it: active = normalized growth mostly below about 0.91 (no sharp cut-off); inconclusive = no clear call, values can overlap the other calls; inactive = mostly above about 0.92. Some of the results follow.

Test: chemical genetic growth profiling, strain panel (AID 1159580);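 also: tested at 20 µM; growth read once vehicle control cultures reached saturation at 30 °C; 1 = growth at the plate median or of vehicle wells; lower values mean less growth of the strain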
Settings: growth OD

Measured: normalized growth

CN(N=O)C(=O)N[C@@H]1[C@@H](O)[C@H](O)[C@@H](CO)O[C@@H]1O
inactive: S. cerevisiae deletion strains, locus YJL187C, strain SWE1 (second series), active compounds read low 1.01 | S. cerevisiae deletion strains, locus YJR043C, strain POL32, active compounds read low 1.01 | S. cerevisiae deletion strains, locus YJR066W, strain TOR1, active compounds read low 0.99 | S. cerevisiae deletion strains, locus YKL009W, strain mrt4, active compounds read low 1.05 | S. cerevisiae deletion strains, locus YKL068W, active compounds read low 1 | S. cerevisiae deletion strains, locus YKL085W, strain MDH1 (second series), active compounds read low 1.01 | S. cerevisiae deletion strains, locus YKL085W, strain MDH1, active compounds read low 1.01 | S. cerevisiae deletion strains, locus YKL160W, strain elf1, active compounds read low 1.02 | S. cerevisiae deletion strains, locus YKR001C, strain vps1, active compounds read low 1 | S. cerevisiae deletion strains, locus YKR026C, strain gcn3, active compounds read low 0.973 | S. cerevisiae deletion strains, locus YKR091W, strain srl3, active compounds read low 0.988 | S. cerevisiae deletion strains, locus YLL001W, strain dnm1, active compounds read low 0.987 | S. cerevisiae deletion strains, locus YLL026W, active compounds read low 0.994 | S. cerevisiae deletion strains, locus YLL041C, strain sdh2, active compounds read low 0.971 | S. cerevisiae deletion strains, locus YLR027C, strain aat2, active compounds read low 1.01 | S. cerevisiae deletion strains, locus YLR039C, strain RIC1, active compounds read low 1.03 | S. cerevisiae deletion strains, locus YLR058C, strain SHM2, active compounds read low 1.01 | S. cerevisiae deletion strains, locus YLR102C, strain apc9, active compounds read low 0.999 | S. cerevisiae deletion strains, locus YLR113W, strain HOG1, active compounds read low 1.03 | S. cerevisiae deletion strains, locus YLR221C, strain rsa3, active compounds read low 0.99 | S. cerevisiae deletion strains, locus YLR258W, strain gsy2, active compounds read low 0.985 | S. cerevisiae deletion strains, locus YLR262C, strain YPT6 (second series), active compounds read low 0.978 | S. cerevisiae deletion strains, locus YLR262C, strain YPT6, active compounds read low 1.02 | S. cerevisiae deletion strains, locus YLR268W, strain sec22, active compounds read low 0.999 | S. cerevisiae deletion strains, locus YLR320W, strain mms22, active compounds read low 0.977 | S. cerevisiae deletion strains, locus YLR330W, strain CHS5, active compounds read low 1.01 | S. cerevisiae deletion strains, locus YLR342W, strain FKS1 (second series), active compounds read low 1.06 | S. cerevisiae deletion strains, locus YLR342W, strain FKS1, active compounds read low 1.01 | S. cerevisiae deletion strains, locus YLR357W, strain rsc2, active compounds read low 0.958 | S. cerevisiae deletion strains, locus YLR370C, strain arc18, active compounds read low 0.999 | S. cerevisiae deletion strains, locus YLR371W, strain rom2, active compounds read low 1.02 | S. cerevisiae deletion strains, locus YLR384C, strain iki3, active compounds read low 0.986 | S. cerevisiae deletion strains, locus YLR418C, strain cdc73, active compounds read low 0.994 | S. cerevisiae deletion strains, locus YML016C, strain PPZ1, active compounds read low 1 | S. cerevisiae deletion strains, locus YML032C, strain rad52, active compounds read low 1.02 | S. cerevisiae deletion strains, locus YML120C, strain ndi1, active compounds read low 0.986 | S. cerevisiae deletion strains, locus YML124C, strain tub3, active compounds read low 1 | S. cerevisiae deletion strains, locus YMR058W, strain fet3, active compounds read low 1 | S. cerevisiae deletion strains, locus YMR078C, strain ctf18, active compounds read low 1.01 | S. cerevisiae deletion strains, locus YMR125W, strain sto1, active compounds read low 0.954 | S. cerevisiae deletion strains, locus YMR129W, active compounds read low 1 | S. cerevisiae deletion strains, locus YMR205C, strain PFK2, active compounds read low 0.98 | S. cerevisiae deletion strains, locus YMR223W, strain ubp8, active compounds read low 1.04 | S. cerevisiae deletion strains, locus YMR231W, strain pep5, active compounds read low 0.994 | S. cerevisiae deletion strains, locus YMR307W, strain GAS1, active compounds read low 1.04 | S. cerevisiae deletion strains, locus YNL067W, strain RPL9B, active compounds read low 1.03 | S. cerevisiae deletion strains, locus YNL071W, strain lat1, active compounds read low 0.983 | S. cerevisiae deletion strains, locus YNL128W, strain TEP1, active compounds read low 1.03 | S. cerevisiae deletion strains, locus YNL153C, strain GIM3, active compounds read low 0.997 | S. cerevisiae deletion strains, locus YNL183C, strain NPR1, active compounds read low 0.983 | S. cerevisiae deletion strains, locus YNL209W, strain ssb2, active compounds read low 0.982 | S. cerevisiae deletion strains, locus YNL233W, strain BNI4, active compounds read low 1.01 | S. cerevisiae deletion strains, locus YNL248C, strain rpa49, active compounds read low 0.978 | S. cerevisiae deletion strains, locus YNL250W, strain rad50, active compounds read low 1.03 | S. cerevisiae deletion strains, locus YNL271C, strain bni1, active compounds read low 1 | S. cerevisiae deletion strains, locus YNL298W, strain CLA4, active compounds read low 1.01 | S. cerevisiae deletion strains, locus YNL307C, strain MCK1, active compounds read low 1.02 | S. cerevisiae deletion strains, locus YNL322C, strain KRE1 (second series), active compounds read low 1.01 | S. cerevisiae deletion strains, locus YNR049C, strain mso1, active compounds read low 0.983 | S. cerevisiae deletion strains, locus YNR052C, strain pop2, active compounds read low 1.01 | S. cerevisiae deletion strains, locus YOL012C, strain htz1 0.87 | S. cerevisiae deletion strains, locus YOL147C, strain pex11, active compounds read low 1.01 | S. cerevisiae deletion strains, locus YOR001W, strain rrp6, active compounds read low 0.995 | S. cerevisiae deletion strains, locus YOR061W, strain CKA2, active compounds read low 1.01 | S. cerevisiae deletion strains, locus YOR069W, strain VPS5, active compounds read low 1.01 | S. cerevisiae deletion strains, locus YOR070C, strain gyp1, active compounds read low 1.01 | S. cerevisiae deletion strains, locus YOR080W, strain dia2, active compounds read low 0.996 | S. cerevisiae deletion strains, locus YOR083W, strain WHI5, active compounds read low 0.986 | S. cerevisiae deletion strains, locus YOR106W, strain vam3, active compounds read low 1.01 | S. cerevisiae deletion strains, locus YOR136W, strain idh2, active compounds read low 1 | S. cerevisiae deletion strains, locus YOR144C, strain elg1, active compounds read low 1.01 | S. cerevisiae deletion strains, locus YOR184W, strain ser1, active compounds read low 1.01 | S. cerevisiae deletion strains, locus YOR231W, strain MKK1, active compounds read low 1.02 | S. cerevisiae deletion strains, locus YOR265W, strain rbl2, active compounds read low 1 | S. cerevisiae deletion strains, locus YOR270C, strain vph1, active compounds read low 0.936 | S. cerevisiae deletion strains, locus YOR290C, strain snf2, active compounds read low 1 | S. cerevisiae deletion strains, locus YOR316C, strain cot1, active compounds read low 1 | S. cerevisiae deletion strains, locus YPL051W, strain arl3, active compounds read low 1.02 | S. cerevisiae deletion strains, locus YPL078C, strain atp4, active compounds read low 0.993 | S. cerevisiae deletion strains, locus YPL106C, strain sse1, active compounds read low 1.02 | S. cerevisiae deletion strains, locus YPL240C, strain hsp82, active compounds read low 0.983 | S. cerevisiae deletion strains, locus YPL256C, strain CLN2, active compounds read low 1.06 | S. cerevisiae deletion strains, locus YPR119W, strain clb2, active compounds read low 1 | S. cerevisiae deletion strains, locus YPR141C, strain kar3, active compounds read low 0.996 | S. cerevisiae deletion strains, locus YPR163C, strain tif3, active compounds read low 1 | S. cerevisiae deletion strains, locus YPR167C, strain met16, active compounds read low 1.01 | S. cerevisiae deletion strains, strain wtn01, active compounds read low 1 | S. cerevisiae strains, strain wild type, active compounds read low 1.01
